test system: Plasmodium falciparum; experiment: GSK_TCMDC: Inhibition of Plasmodium falciparum 3D7 in whole red blood cells, using parasite LDH activity as an index of growth. Test compounds present at 2uM; type: functional

Row | Structure (SMILES) | Inhibition [%]
1 | CN1CCCC1CCNCc1cccc(-c2cnc(N(C)C3CCCCC3)nc2)c1 (stereo not given) | 99
2 | C#CCNC(=O)c1ccc(-c2ccnc(Nc3cccc(CCCN4CCOCC4)c3)n2)s1 | 82
3 | Cl.c1cc(COc2ccc(C3=NCCN3)cc2)nc(COc2ccc(C3=NCCN3)cc2)c1 | 100
4 | CCCc1ccc(NC(=O)c2cccc(CN3CCCN(Cc4cccc(O)c4)CC3)c2)cc1.O=C(O)C(F)(F)F | 97
5 | Cc1cnc(N2CCN(CCCN3CCCC3)CC2)nc1Oc1ccc(-n2ccnc2)cc1.O=C(O)C(F)(F)F | 99
6 | N#Cc1cccc(CN2CCCN(Cc3ccc(C(=O)Nc4ccc(Cl)cc4)cc3)CC2)c1.O=C(O)C(F)(F)F | 98
7 | CN(C)CCOc1ccc2nc(-c3cccc(OCc4ccccc4)c3)[nH]c2c1C#N | 100
8 | Cn1nc(-c2ccc(NC(=O)Nc3cc(C(F)(F)F)ccc3F)c(F)c2)c2cnc(NCCCn3ccnc3)nc21.O=C(O)C(F)(F)F | 100
9 | Cc1noc(C)c1-c1ccc2c(Nc3ccc(C(F)(F)F)cc3)c(C(N)=O)cnc2c1.Cl | 100
10 | Cl.O=c1cc(NCCCNCc2ccc(Cl)c(Cl)c2)[nH]c2ccc(Cl)cc12 | 100
11 | CC(C)Cn1c(Sc2ccc(C#N)c([N+](=O)[O-])c2)nnc1-c1cccs1 | 90
12 | O=C(c1cncc(-c2ccccc2)c1)N(Cc1cncn1Cc1ccccc1F)CC1CC1 | 100
13 | CN(C)CC(=O)Nc1ccc(Nc2nccc(NCC(O)c3ccccc3)n2)cc1 (stereo not given) | 95
14 | Cl.Oc1c(Cl)cc(-c2ccccc2)cc1CNC1CCCCC1 | 97
15 | COc1cc(NC(=O)/C=C/c2cc(F)cc(F)c2F)cc(OCCN2CCC(O)(c3ccccc3)CC2)c1.O=C(O)C(=O)O | 100
16 | COc1cc2c(c(Cl)c1OC)CCN(Cc1ccccc1)CC2c1ccc(C(N)=O)cc1 (stereo not given) | 97
17 | COc1ccc(S(=O)(=O)NCCC2CCN(CCCCCNC(=O)C=Cc3ccc(Cl)c(Cl)c3)CC2)cc1 | 87
18 | CCOc1ccccc1C1CCN(CCCCNC(=O)c2ccc(NC(=O)c3ccc(Cl)cc3)cc2)CC1 | 95
19 | Cc1ccc(F)c(OCC2CCCN(c3ccc(C(=O)NC4CC4)cn3)C2)c1 (stereo not given) | 96
20 | O=C(Nc1ccc(C(=O)Oc2ccc(-c3ccccc3)cc2)cc1)N[C@@H](Cc1ccc(O)cc1)C(=O)NC1CCN(Cc2ccc(O)cc2)C1.O=C(O)C(F)(F)F (stereo not given in full) | 94

Row | Structure (SMILES) | Inhibition [%]
21 | Cl.N=C(N)NN=Cc1cc([N+](=O)[O-])ccc1Sc1ccccc1CO | 84
22 | COc1ccc(-c2csc3ncnc(Cl)c23)cc1OC | 93
23 | CCOC(=O)c1c(C)noc1Nc1cccc(C)c1C | 98
24 | Cc1nc(C)c(-c2ccc(Oc3ccc(Cl)cc3Cl)cc2)c(O)c1Br | 98
25 | O=C(Cc1ccccc1)NC1(c2ccccc2)CCN(CCc2c[nH]c3ccc(F)cc23)CC1 | 87
26 | O=C(O)C(F)(F)F.O=C(c1ccccc1)N(Cc1ccccc1-c1ccc(CNCCc2ccccc2)cc1)C1CCN(Cc2ccccc2)CC1 | 95
27 | Cl.Nc1ccnc2ccc(OCCCCCCc3ccccc3)cc12 | 100
28 | O=C(O)C1CC(=O)N(c2ccc(Cl)cc2)C1 (stereo not given) | 97
29 | CN1CCN(c2ccnc3ccc(NC(=O)Nc4cccc(C#N)c4)cc23)CC1 | 99
30 | COc1ccc(S(=O)(=O)NCC2CCCN(CCCCCNC(=O)/C=C/c3ccc(Cl)c(Cl)c3)C2)cc1 (stereo not given) | 81
31 | NC(Cc1cccc(I)c1)C(=O)NCC1CCCO1.O=C(O)C(F)(F)F (stereo not given) | 98
32 | COc1cccc(C(=O)Nc2nc3c(s2)CCN(Cc2ccccc2N2CCNCC2)CC3)c1.O=C(O)C(F)(F)F | 89
33 | Cc1ccc2c(N/N=C/c3ccccc3[N+](=O)[O-])cc(C)nc2c1 | 100
34 | C=C(C)C1CC=C(CN2CCCC(n3ccc4cc(NC(=O)c5ccco5)ccc43)CC2)CC1 (stereo not given) | 90
35 | CC(C)CCN1CCCN(Cc2cccc(NC(=O)c3ccc(-c4ccccc4)cc3)c2)CC1.O=C(O)C(F)(F)F | 92
36 | COC1(C)Oc2ccc3cccc([N+](=O)[O-])c3c2C1=O (stereo not given) | 98
37 | CCCCCCOc1ccc(C(=O)NCCC2CCN(CCCCCNC(=O)C=Cc3ccc(Cl)c(Cl)c3)CC2)cc1 | 99
38 | COc1ccccc1-n1ccnc1SCC(=O)Nc1cc(C(F)(F)F)ccc1Cl | 97
39 | Oc1ccc(C=NNC(S)=Nc2cccc3ccccc23)c(O)c1 | 89
40 | CCNc1cc(C)nc(Nc2ccc(NC(=O)c3ccco3)cc2)n1 | 95

test system: Plasmodium falciparum; experiment: GSK_TCMDC: Inhibition of Plasmodium falciparum Dd2 in whole red blood cells, using parasite LDH activity as an index of growth. Test compounds present at 2uM; type: functional

Row | Structure (SMILES) | Inhibition [%]
41 | CN1CCCC1CCNCc1cccc(-c2cnc(N(C)C3CCCCC3)nc2)c1 (stereo not given) | 95
42 | C#CCNC(=O)c1ccc(-c2ccnc(Nc3cccc(CCCN4CCOCC4)c3)n2)s1 | 45
43 | Cl.c1cc(COc2ccc(C3=NCCN3)cc2)nc(COc2ccc(C3=NCCN3)cc2)c1 | 98
44 | CCCc1ccc(NC(=O)c2cccc(CN3CCCN(Cc4cccc(O)c4)CC3)c2)cc1.O=C(O)C(F)(F)F | 40
45 | Cc1cnc(N2CCN(CCCN3CCCC3)CC2)nc1Oc1ccc(-n2ccnc2)cc1.O=C(O)C(F)(F)F | 82
46 | N#Cc1cccc(CN2CCCN(Cc3ccc(C(=O)Nc4ccc(Cl)cc4)cc3)CC2)c1.O=C(O)C(F)(F)F | 21
47 | CN(C)CCOc1ccc2nc(-c3cccc(OCc4ccccc4)c3)[nH]c2c1C#N | 86
48 | Cn1nc(-c2ccc(NC(=O)Nc3cc(C(F)(F)F)ccc3F)c(F)c2)c2cnc(NCCCn3ccnc3)nc21.O=C(O)C(F)(F)F | 97
49 | Cc1noc(C)c1-c1ccc2c(Nc3ccc(C(F)(F)F)cc3)c(C(N)=O)cnc2c1.Cl | 95
50 | Cl.O=c1cc(NCCCNCc2ccc(Cl)c(Cl)c2)[nH]c2ccc(Cl)cc12 | 54
51 | CC(C)Cn1c(Sc2ccc(C#N)c([N+](=O)[O-])c2)nnc1-c1cccs1 | 32
52 | O=C(c1cncc(-c2ccccc2)c1)N(Cc1cncn1Cc1ccccc1F)CC1CC1 | 0
53 | CN(C)CC(=O)Nc1ccc(Nc2nccc(NCC(O)c3ccccc3)n2)cc1 (stereo not given) | 2
54 | Cl.Oc1c(Cl)cc(-c2ccccc2)cc1CNC1CCCCC1 | 95
55 | COc1cc(NC(=O)/C=C/c2cc(F)cc(F)c2F)cc(OCCN2CCC(O)(c3ccccc3)CC2)c1.O=C(O)C(=O)O | 82
56 | COc1cc2c(c(Cl)c1OC)CCN(Cc1ccccc1)CC2c1ccc(C(N)=O)cc1 (stereo not given) | 60
57 | COc1ccc(S(=O)(=O)NCCC2CCN(CCCCCNC(=O)C=Cc3ccc(Cl)c(Cl)c3)CC2)cc1 | 0
58 | CCOc1ccccc1C1CCN(CCCCNC(=O)c2ccc(NC(=O)c3ccc(Cl)cc3)cc2)CC1 | 27
59 | Cc1ccc(F)c(OCC2CCCN(c3ccc(C(=O)NC4CC4)cn3)C2)c1 (stereo not given) | 94
60 | O=C(Nc1ccc(C(=O)Oc2ccc(-c3ccccc3)cc2)cc1)N[C@@H](Cc1ccc(O)cc1)C(=O)NC1CCN(Cc2ccc(O)cc2)C1.O=C(O)C(F)(F)F (stereo not given in full) | 60

Row | Structure (SMILES) | Inhibition [%]
61 | Cl.N=C(N)NN=Cc1cc([N+](=O)[O-])ccc1Sc1ccccc1CO | 0
62 | COc1ccc(-c2csc3ncnc(Cl)c23)cc1OC | 84
63 | CCOC(=O)c1c(C)noc1Nc1cccc(C)c1C | 0
64 | Cc1nc(C)c(-c2ccc(Oc3ccc(Cl)cc3Cl)cc2)c(O)c1Br | 94
65 | O=C(Cc1ccccc1)NC1(c2ccccc2)CCN(CCc2c[nH]c3ccc(F)cc23)CC1 | 62
66 | O=C(O)C(F)(F)F.O=C(c1ccccc1)N(Cc1ccccc1-c1ccc(CNCCc2ccccc2)cc1)C1CCN(Cc2ccccc2)CC1 | 69
67 | Cl.Nc1ccnc2ccc(OCCCCCCc3ccccc3)cc12 | 99
68 | O=C(O)C1CC(=O)N(c2ccc(Cl)cc2)C1 (stereo not given) | 33
69 | CN1CCN(c2ccnc3ccc(NC(=O)Nc4cccc(C#N)c4)cc23)CC1 | 96
70 | COc1ccc(S(=O)(=O)NCC2CCCN(CCCCCNC(=O)/C=C/c3ccc(Cl)c(Cl)c3)C2)cc1 (stereo not given) | 1
71 | NC(Cc1cccc(I)c1)C(=O)NCC1CCCO1.O=C(O)C(F)(F)F (stereo not given) | 50
72 | COc1cccc(C(=O)Nc2nc3c(s2)CCN(Cc2ccccc2N2CCNCC2)CC3)c1.O=C(O)C(F)(F)F | 11
73 | Cc1ccc2c(N/N=C/c3ccccc3[N+](=O)[O-])cc(C)nc2c1 | 100
74 | C=C(C)C1CC=C(CN2CCCC(n3ccc4cc(NC(=O)c5ccco5)ccc43)CC2)CC1 (stereo not given) | 95
75 | CC(C)CCN1CCCN(Cc2cccc(NC(=O)c3ccc(-c4ccccc4)cc3)c2)CC1.O=C(O)C(F)(F)F | 21
76 | COC1(C)Oc2ccc3cccc([N+](=O)[O-])c3c2C1=O (stereo not given) | 0
77 | CCCCCCOc1ccc(C(=O)NCCC2CCN(CCCCCNC(=O)C=Cc3ccc(Cl)c(Cl)c3)CC2)cc1 | 10
78 | COc1ccccc1-n1ccnc1SCC(=O)Nc1cc(C(F)(F)F)ccc1Cl | 97
79 | Oc1ccc(C=NNC(S)=Nc2cccc3ccccc23)c(O)c1 | 72
80 | CCNc1cc(C)nc(Nc2ccc(NC(=O)c3ccco3)cc2)n1 | 32
